TDP1 cell noCPT = qHTS for Inhibitors of human tyrosyl-DNA phosphodiesterase 1 (TDP1): qHTS in cells in absence of CPT | Potency, µM (doses to about 46.2 µM), without a hit: top-dose activity change, negative = growth inhibition, usual class: inhibitors | DT40 Tdp1-/- hTDP1 cells, no CPT, ATP luminescence, 48 h | 15% of 420,000 active; also: potency is read from the fitted curve at half-maximal effect; nearly all actives have a fitted effect of over 55% in size
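Readout: luminescence from CellTiter-Glo after 30 min in the dark at RT. Cells: DT40 Tdp1-/- with stable hTDP1, 400/well. Exposure: compounds alone, ≥48 hr, 37 °C.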
IL-1B inflam inh = inflammasome signaling inhibition, IL-1 beta readout; THP-1 LPS/ATP IL-1B secretion, AlphaLISA, 16 h; active compounds read low; activity change, % at 57.5 µM; 4.7% of 360,000 active; in the data active = activity change below about -50%; inconclusive = mostly about -30% to -49%
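THP-1 cells pretreated 1 hr with compounds (up to 57.5 uM final), then stimulated with LPS (250 ng/mL final) plus ATP (1.25 mM final); secreted IL-1B measured by AlphaLISA after 16 hr, decreased signal indicating inhibition.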
HT1080-NT tox = kills 2HG-producing HT-1080-NT fibrosarcoma cells | AID 686970 | HT-1080-NT fibrosarcoma viability, CellTiter-Glo ATP luminescence, 48 h | 1.6% of 360,000 active | Potency, µM (doses to about 46.1 µM), without a hit: at the top dose activity, negative = less viability, usual class: cytotoxic;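 also: NT is the 2HG producing partner of a matched IDH1 knockdown line; potency is read from the fitted curve at half-maximal effect; 0% = DMSO-treated cells and -100% = media-only wells without cells; nearly all actives have a fitted effect of over 55% in size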
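Luminescent CellTiter-Glo readout after 48 hours of compound exposure at 37 degrees C defined viability of HT-1080-NT cells. Activity was normalized to DMSO wells and cell-free media wells; concentration-response curves were fitted and assigned curve classes.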
HT1080 IDH1KD tx = toxicity to HT-1080 IDH1 knockdown cells (counter line); HT-1080 IDH1 knockdown viability, ATP luminescence, 48 h; Potency, µM (titrated, usually from 46.1 µM), inactives show top-dose activity, negative = toxicity, usual class: cytotoxic; 2% of 360,000 active; AID 686971;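 also: potency is read from the fitted curve at half-maximal effect; 0% = DMSO wells and -100% = cell-free medium wells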
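Luminescent ATP read-out (CellTiter-Glo, 10 min at room temperature) after 48 h compound exposure at 37 °C gave viability of IDH1-knockdown HT-1080 cells. Activity was normalised to DMSO and cell-free wells, then fitted as concentration-response curves.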
ELG1 repair inh = inhibitors of ELG1-dependent DNA repair in HEK293T cells | HEK293T ELG1-luciferase reporter, luminescence, 16 h; DNA damage induced by 5-fluorouridine | Potency, µM (doses to about 46.1 µM), inactives show at the top dose activity change, negative = inhibition, hits mostly inhibitors | 2.3% of 330,000 active; also: potency is read from the fitted curve at half-maximal effect; nearly all actives have a fitted effect of over 55% in size
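Reporter activity after DNA damage by 5-fluorouridine is monitored. Compound-treated cells incubate 16 hr at 37 °C, then ONE-Glo is added for 30 min before luminescence reading.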
TDP1 cell CPT = DT40-hTDP1 cell growth loss with CPT | Potency, µM (doses to about 46.2 µM), inactives show top-dose activity change, negative = growth inhibition, hits mostly inhibitors | 12% of 420,000 active | chicken DT40 Tdp1-/-;hTDP1 cells + 20 nM CPT, ATP luminescence, 48 h; also: potency is read from the fitted curve at half-maximal effect; nearly all actives have a fitted effect of over 55% in size
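Chicken DT40 Tdp1-/- cells complemented with human TDP1, 400 cells/well, exposed to compounds plus 20 nM camptothecin for at least 48 h at 37 C; viability read as ATP content by CellTiter-Glo luminescence.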
The depositor's hits bear a star; u = inconclusive; x = no result shown; [ ] = dose if it differs, or a comment. The list is not random: actives were taken first. Their share in the collection is about 19%. Unless noted, calls follow the shape of the dose curve; as a rule, active = well fitted curve in the direction sought with a large enough effect; inconclusive = small, poorly fitted or top-dose-only effect, or another doubt; inactive = no such curve, though single readings can be large; an effect the other way counts as inactive or inconclusive. Unless noted, % is scaled to controls: 0 for no effect and ±100 for the full control effect.

SMILES | TDP1 cell noCPT | IL-1B inflam inh | HT1080-NT tox | HT1080 IDH1KD tx | ELG1 repair inh | TDP1 cell CPT
CCC1(c2cccc(Cl)c2)NC(=O)N(Cc2cc(C(=O)OC)c(C)o2)C1=O (stereo unspecified) | 18µM* | 2 | -2% | -1% | u | 26µM*
Cc1cccc(S(=O)(=O)N(CC(=O)Nc2ccccc2C)Cc2ccco2)c1 | -21% | -9 | 4% | 3% | -11% | -25%
COc1cccc(CN2CCC3(CC2)c2ccccc2[C@@H](NC(=O)c2ccccc2)[C@@H]3O)c1O | -30% | x | x | x | x | u
CCCCNC(=S)NNC(=O)c1ccoc1C | 0% | 0 | 10% | 5% | 5% | -7%
COc1ccc(OC)c(CCNC(=O)C(=O)Nc2ccc3nc4n(c(=O)c3c2)CCCCC4)c1 | 15µM* | -15 | 0% | 0% | u | 13µM*
COCCn1c(=O)c(C)nc2cnc(N3CCN(C)CC3)nc21 | 30% | x | x | x | x | -2%
CCN(CC)CCSc1nc2ccccc2c(=S)n1-c1ccccc1 | 23µM* | -56* | u | u | 20% | u
CCCCc1c(-c2ccccc2OC)ncn1CCc1ccccc1OC | 8.2µM* | -100* | 18µM* | 13µM* | x | 12µM*
COc1ccc2[nH]c(C)c(CCNc3ccc(C(F)(F)F)cc3[N+](=O)[O-])c2c1 | 29µM* | u | -5% | -4% | u | u
CCOC(=O)C1CCN(c2c(C(=O)c3ccc(OC)cc3)cnc3ccccc23)CC1 | 16µM* | x | x | x | x | 21µM*
COC(=O)C1=C(C(=O)OC)SC2(S1)C(C(=O)OC)=C(C(=O)OC)SC1=C2c2cccc(C)c2NC1(C)C | 23µM* | -7 | 4µM* | 7.1µM* | 1% | 9.2µM*
O=C(NCc1cccc(Br)c1)C1CC2Cn3c(nc4ccccc43)C2N1c1ccccc1 (stereo unspecified) | -28% | 0 | 1% | -1% | x | -27%
CCCCOc1ccccc1C1CC(=O)NC2=C1C(=O)CCC2 (stereo unspecified) | 1.6µM* | 30 | 2.3µM* | 1.6µM* | 3% | 1.6µM*
CCN(CC)C(=O)C1CCCc2c1[nH]c1ccc(Cl)cc21 (stereo unspecified) | u | -1 | -21% | -23% | u | -20%
O=C(C(=O)N1CCN(c2ccncc2)CC1)c1cccc(Br)c1 | 15µM* | 32 | -1% | 2% | x | 15µM*
Cc1nc2c(ncn2-c2ccccc2)c(=O)n1NC(=O)CN1CCN(C)CC1 | 1% | -1 | -6% | 0% | u | -1%
CC(=O)CCS(=O)(=O)c1ccc(Oc2ccc(S(=O)(=O)CCC(C)=O)cc2)cc1 | 8.2µM* | -75* | u | u | -12% | 3.7µM*
CCCCCN(C(=O)CCC(=O)OCc1cc(C)ccc1C)c1c(N)n(CCCC)c(=O)[nH]c1=O | 26µM* | -63* | -26% | -19% | u | 23µM*
CC(C(=O)OCC(=O)c1ccc([N+](=O)[O-])cc1)N1C(=O)C2C3C=CC(C3)C2C1=O (stereo unspecified) | u | -56* | 15% | 10% | -15% | 16µM*
CC(C)CN1CCC2(CC1)CCN(C(=O)c1cccn1C)CC2 | -3% | x | x | x | x | 10%
CCOC(=O)c1ccc(N2C(=O)c3[nH]nc(-c4ccc(C)cc4)c3C2c2cccc(F)c2)cc1 (stereo unspecified) | u | x | x | x | x | 23µM*
O=S(=O)(NCc1nnnn1-c1ccc(F)cc1)c1ccc(F)cc1 | -13% | 17 | -2% | 2% | x | -11%
COc1cc(SC)ccc1C(=O)N1CCCCCC1 | -29% | -2 | -6% | -2% | 3% | u
COC1C(O)C(CO)OC1n1cnc2c(=O)[nH]c(N)nc21 (stereo unspecified) | 6% | x | x | x | x | 11%

Assay outcomes from PubChem.
